# Source: publication PMC7862700, “An all-to-all approach to the identification of sequence-specific readers for epigenetic DNA modifications on cytosine”
# What was measured:
# Assay in all cases: DAPPL (digital affinity profiling via proximity ligation, sequencing); 10 mM Tris-HCl pH 7.5, 50 mM NaCl, 1 mM DTT, 4% glycerol, room temperature, 30 min; GST-TFs on glutathione beads, 16-mer random dsDNA library, 0.1% formaldehyde crosslink after washing; high values mean tight binding
# FLI1 = biological target: T1, FLI1 (Homo sapiens, UniProt Q01543 1-452); details: protein: recombinant; tags: N-terminal GST; dsDNA, one strand shown
# T1 sequence: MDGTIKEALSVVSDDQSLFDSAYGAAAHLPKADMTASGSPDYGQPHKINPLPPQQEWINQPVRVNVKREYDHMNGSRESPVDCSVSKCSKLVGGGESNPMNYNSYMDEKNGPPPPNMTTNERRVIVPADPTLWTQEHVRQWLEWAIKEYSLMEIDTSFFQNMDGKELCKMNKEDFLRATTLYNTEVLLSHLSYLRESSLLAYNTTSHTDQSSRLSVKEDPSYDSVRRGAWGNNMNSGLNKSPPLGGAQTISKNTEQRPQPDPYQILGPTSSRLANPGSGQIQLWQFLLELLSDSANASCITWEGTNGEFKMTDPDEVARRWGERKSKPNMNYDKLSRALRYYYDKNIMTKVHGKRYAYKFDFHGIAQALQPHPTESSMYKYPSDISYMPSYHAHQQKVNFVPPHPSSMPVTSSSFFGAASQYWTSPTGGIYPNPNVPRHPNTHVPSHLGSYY
# Method in brief: (§1)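 Each value of binding signal is a hexamer's read frequency for a factor divided by the same hexamer's frequency in the tag-only sample. Barcoded, bead-captured GST fusions of human transcription factors made in yeast were pooled with that sample and incubated with 200 nmole of a random double-stranded 16-mer DNA library in Tris/NaCl/DTT/glycerol buffer at room temperature for 30 min. Washing, 0.1% formaldehyde crosslinking, proximity ligation, PCR and Illumina NextSeq500 sequencing followed.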
# ELK1 = biological target: T2, ELK1 (Homo sapiens, UniProt P19419 1-428); details: protein: recombinant; tags: N-terminal GST; dsDNA, one strand shown
# T2 sequence: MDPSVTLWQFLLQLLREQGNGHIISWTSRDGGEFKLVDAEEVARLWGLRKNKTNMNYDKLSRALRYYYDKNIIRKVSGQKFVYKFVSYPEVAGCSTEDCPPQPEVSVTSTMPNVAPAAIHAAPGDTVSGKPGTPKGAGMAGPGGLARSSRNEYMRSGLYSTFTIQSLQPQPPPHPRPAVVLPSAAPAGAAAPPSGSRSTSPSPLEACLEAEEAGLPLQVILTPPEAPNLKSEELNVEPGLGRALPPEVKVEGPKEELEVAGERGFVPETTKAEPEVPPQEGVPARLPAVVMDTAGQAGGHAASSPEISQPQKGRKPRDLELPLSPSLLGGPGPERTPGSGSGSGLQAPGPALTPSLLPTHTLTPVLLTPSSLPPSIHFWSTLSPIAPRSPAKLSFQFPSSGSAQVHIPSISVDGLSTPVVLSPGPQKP
# Method in brief: as §1
# GABPA = biological target: T3, GABPA (Homo sapiens, UniProt Q06546 1-454); details: protein: recombinant; tags: N-terminal GST; dsDNA, one strand shown
# T3 sequence: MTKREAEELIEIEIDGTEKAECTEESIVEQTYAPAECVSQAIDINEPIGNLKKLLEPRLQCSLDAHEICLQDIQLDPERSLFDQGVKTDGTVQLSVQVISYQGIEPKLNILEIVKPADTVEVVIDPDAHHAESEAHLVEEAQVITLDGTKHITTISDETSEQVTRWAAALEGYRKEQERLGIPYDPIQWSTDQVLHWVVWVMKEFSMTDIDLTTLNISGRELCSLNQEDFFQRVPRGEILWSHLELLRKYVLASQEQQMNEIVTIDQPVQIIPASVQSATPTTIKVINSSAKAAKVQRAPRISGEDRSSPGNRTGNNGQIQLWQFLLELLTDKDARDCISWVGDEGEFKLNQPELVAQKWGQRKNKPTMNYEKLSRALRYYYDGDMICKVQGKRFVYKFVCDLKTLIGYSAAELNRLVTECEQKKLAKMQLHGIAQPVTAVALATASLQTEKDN
# Method in brief: as §1
# ERG = biological target: T4, ERG (Homo sapiens, UniProt P11308 1-479); details: protein: recombinant; tags: N-terminal GST; dsDNA, one strand shown
# T4 sequence: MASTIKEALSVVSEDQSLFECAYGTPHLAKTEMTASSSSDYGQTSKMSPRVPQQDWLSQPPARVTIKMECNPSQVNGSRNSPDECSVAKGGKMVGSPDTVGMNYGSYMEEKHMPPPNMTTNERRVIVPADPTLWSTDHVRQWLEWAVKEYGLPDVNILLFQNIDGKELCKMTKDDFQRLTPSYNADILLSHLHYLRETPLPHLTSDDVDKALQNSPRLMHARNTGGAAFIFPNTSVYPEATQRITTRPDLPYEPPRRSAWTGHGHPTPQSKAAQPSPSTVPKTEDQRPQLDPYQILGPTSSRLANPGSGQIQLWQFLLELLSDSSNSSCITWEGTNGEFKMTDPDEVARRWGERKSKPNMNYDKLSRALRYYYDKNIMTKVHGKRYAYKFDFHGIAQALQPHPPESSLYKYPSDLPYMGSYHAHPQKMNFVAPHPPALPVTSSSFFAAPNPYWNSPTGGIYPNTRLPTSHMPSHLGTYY
# Method in brief: as §1
# ELF1 = ELF1 (Homo sapiens, UniProt P32519 1-619); details: protein: recombinant; tags: N-terminal GST; dsDNA, one strand shown
# Method in brief: as §1
# EHF = biological target: T5, EHF (Homo sapiens, UniProt Q9NZC4 1-300); details: protein: recombinant; tags: N-terminal GST; dsDNA, one strand shown
# T5 sequence: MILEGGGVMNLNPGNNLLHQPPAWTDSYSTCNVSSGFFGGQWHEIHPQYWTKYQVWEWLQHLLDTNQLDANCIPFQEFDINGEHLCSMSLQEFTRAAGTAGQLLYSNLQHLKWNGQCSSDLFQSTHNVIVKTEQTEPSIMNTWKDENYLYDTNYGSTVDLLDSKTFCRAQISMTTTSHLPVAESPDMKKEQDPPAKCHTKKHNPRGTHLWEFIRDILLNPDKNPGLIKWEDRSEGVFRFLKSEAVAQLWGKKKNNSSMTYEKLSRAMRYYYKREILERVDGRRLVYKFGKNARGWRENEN
# Method in brief: as §1
# SPI1 = SPI1 (Homo sapiens, UniProt P17947 1-270); details: protein: recombinant; tags: N-terminal GST; dsDNA, one strand shown
# Method in brief: as §1
# SPIB = SPIB (Homo sapiens, UniProt Q01892 1-262); details: protein: recombinant; tags: N-terminal GST; dsDNA, one strand shown
# Method in brief: as §1
# ELK3 = biological target: T6, ELK3 (Homo sapiens, UniProt P41970 1-407); details: protein: recombinant; tags: N-terminal GST; dsDNA, one strand shown
# T6 sequence: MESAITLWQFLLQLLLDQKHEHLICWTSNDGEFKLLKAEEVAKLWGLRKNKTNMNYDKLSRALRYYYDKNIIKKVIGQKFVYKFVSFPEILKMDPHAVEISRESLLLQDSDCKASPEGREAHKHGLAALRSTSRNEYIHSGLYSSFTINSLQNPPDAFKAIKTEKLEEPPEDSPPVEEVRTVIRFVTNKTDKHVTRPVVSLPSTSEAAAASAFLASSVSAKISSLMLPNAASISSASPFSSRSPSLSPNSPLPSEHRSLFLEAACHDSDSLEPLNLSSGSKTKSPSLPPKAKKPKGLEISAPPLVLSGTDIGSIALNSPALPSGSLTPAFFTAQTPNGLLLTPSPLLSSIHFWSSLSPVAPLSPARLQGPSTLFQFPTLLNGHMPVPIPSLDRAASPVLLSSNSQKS
# Method in brief: as §1
# FEV = biological target: T7, FEV (Homo sapiens, UniProt Q99581 1-238); details: protein: recombinant; tags: N-terminal GST; dsDNA, one strand shown
# T7 sequence: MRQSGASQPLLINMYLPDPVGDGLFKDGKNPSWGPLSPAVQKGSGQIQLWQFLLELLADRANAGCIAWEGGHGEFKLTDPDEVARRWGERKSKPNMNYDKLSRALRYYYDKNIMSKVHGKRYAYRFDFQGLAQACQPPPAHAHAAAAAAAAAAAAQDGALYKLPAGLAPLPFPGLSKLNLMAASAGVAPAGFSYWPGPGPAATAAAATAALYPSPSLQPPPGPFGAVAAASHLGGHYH
# Method in brief: as §1
# ETV5 = ETV5 (Homo sapiens, UniProt P41161 1-510); details: protein: recombinant; tags: N-terminal GST; dsDNA, one strand shown
# Method in brief: as §1
# HSF1 = HSF1 (Homo sapiens, UniProt Q00613 1-529); details: protein: recombinant; tags: N-terminal GST; chain copies: 3; dsDNA, one strand shown
# Method in brief: as §1
# SPIC = biological target: T8, SPIC (Homo sapiens, UniProt Q8N5J4 1-248); details: protein: recombinant; tags: N-terminal GST; dsDNA, one strand shown
# T8 sequence: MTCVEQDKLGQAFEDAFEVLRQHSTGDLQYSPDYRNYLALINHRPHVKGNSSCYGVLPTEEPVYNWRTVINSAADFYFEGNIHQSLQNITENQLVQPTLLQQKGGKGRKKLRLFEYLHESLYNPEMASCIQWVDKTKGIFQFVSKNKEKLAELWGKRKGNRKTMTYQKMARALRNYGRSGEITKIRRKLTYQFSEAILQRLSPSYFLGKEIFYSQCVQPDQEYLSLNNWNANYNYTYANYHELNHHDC
# Method in brief: as §1
# ELF4 = ELF4 (Homo sapiens, UniProt Q99607 1-663); details: protein: recombinant; tags: N-terminal GST; dsDNA, one strand shown
# Method in brief: as §1
# ELK4 = biological target: T9, ELK4 (Homo sapiens, UniProt P28324-2 1-405); details: protein: recombinant; tags: N-terminal GST; dsDNA, one strand shown
# T9 sequence: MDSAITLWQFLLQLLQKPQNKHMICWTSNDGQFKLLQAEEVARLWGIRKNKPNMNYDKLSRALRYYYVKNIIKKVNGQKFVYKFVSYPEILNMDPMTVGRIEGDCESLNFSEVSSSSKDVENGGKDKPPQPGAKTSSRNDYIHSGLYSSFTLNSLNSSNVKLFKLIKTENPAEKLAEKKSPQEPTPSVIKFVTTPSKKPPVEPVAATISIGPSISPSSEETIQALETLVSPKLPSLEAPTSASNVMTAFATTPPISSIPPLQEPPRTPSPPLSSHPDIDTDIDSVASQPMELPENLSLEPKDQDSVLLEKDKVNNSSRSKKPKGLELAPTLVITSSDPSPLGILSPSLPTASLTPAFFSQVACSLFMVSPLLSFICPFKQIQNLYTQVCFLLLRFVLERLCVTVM
# Method in brief: as §1
# ETV2 = biological target: T10, ETV2 (Homo sapiens, UniProt O00321 1-342); details: protein: recombinant; tags: N-terminal GST; dsDNA, one strand shown
# T10 sequence: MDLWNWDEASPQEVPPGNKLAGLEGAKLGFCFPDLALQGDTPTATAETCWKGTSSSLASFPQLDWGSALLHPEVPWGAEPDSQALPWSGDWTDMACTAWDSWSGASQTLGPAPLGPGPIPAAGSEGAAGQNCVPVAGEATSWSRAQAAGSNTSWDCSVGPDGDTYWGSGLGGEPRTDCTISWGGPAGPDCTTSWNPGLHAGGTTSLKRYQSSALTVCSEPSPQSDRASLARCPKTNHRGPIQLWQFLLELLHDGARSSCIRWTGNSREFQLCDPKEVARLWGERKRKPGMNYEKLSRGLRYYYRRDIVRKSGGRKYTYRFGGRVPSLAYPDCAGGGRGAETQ
# Method in brief: as §1
# ELF3 = biological target: T11, ELF3 (Homo sapiens, UniProt P78545 1-371); details: protein: recombinant; tags: N-terminal GST; dsDNA, one strand shown
# T11 sequence: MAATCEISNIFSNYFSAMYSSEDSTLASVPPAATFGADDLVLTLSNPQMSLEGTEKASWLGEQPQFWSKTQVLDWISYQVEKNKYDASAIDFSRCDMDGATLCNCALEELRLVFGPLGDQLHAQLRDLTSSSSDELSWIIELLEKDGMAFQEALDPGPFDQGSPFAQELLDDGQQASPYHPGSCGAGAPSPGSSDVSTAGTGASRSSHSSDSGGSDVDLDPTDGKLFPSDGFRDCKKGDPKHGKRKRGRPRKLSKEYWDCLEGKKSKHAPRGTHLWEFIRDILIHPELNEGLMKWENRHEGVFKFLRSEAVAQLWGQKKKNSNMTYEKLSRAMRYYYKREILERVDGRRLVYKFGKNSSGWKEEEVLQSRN
# Method in brief: as §1
# CRX = CRX (Homo sapiens, UniProt O43186 1-299); details: protein: recombinant; tags: N-terminal GST; dsDNA, one strand shown
# Method in brief: as §1
# ETV1 = ETV1 (Homo sapiens, UniProt P50549 1-477); details: protein: recombinant; tags: N-terminal GST; dsDNA, one strand shown
# Method in brief: as §1
# Chain of CRX (O43186 whole entry): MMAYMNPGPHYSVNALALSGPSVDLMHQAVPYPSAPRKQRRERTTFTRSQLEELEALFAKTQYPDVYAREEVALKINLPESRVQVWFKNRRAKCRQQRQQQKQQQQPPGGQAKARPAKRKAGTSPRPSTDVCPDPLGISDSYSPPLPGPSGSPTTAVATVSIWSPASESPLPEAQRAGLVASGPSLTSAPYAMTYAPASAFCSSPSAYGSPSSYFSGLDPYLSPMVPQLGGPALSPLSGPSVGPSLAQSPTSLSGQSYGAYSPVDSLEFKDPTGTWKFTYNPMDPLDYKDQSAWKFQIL
# Chain of ETV5 (P41161 whole entry): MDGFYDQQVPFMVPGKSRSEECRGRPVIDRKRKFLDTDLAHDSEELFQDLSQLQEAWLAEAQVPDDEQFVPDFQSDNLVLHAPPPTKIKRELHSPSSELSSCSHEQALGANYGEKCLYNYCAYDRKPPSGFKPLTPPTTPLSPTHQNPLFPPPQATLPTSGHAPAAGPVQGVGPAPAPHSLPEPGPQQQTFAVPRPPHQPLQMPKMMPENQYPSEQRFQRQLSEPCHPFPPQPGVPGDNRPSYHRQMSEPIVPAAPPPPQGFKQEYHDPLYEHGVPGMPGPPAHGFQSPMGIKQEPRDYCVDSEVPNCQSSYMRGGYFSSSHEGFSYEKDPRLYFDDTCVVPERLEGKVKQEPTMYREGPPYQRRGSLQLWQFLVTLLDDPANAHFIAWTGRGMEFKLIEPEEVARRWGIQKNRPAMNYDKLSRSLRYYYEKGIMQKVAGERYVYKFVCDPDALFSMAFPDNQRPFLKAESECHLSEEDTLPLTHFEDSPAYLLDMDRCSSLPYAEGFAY
# Chain of ELF1 (P32519 whole entry): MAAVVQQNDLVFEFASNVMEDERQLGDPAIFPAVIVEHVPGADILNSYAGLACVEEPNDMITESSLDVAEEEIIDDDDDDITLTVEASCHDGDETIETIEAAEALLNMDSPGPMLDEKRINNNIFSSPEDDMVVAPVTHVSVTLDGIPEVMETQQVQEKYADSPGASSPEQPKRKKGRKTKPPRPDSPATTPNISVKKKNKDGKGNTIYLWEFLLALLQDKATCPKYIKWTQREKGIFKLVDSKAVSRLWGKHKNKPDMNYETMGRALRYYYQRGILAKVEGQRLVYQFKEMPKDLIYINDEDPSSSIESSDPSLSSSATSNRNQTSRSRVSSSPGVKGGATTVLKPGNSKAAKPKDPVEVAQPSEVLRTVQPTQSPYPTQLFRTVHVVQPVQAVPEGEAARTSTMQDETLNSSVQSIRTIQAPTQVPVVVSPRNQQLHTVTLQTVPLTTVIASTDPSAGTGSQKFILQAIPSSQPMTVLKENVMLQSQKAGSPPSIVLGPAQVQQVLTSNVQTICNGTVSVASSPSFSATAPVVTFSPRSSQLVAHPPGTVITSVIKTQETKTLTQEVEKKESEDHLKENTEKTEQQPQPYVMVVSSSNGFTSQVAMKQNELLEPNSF
# Chain of ELF4 (Q99607 whole entry): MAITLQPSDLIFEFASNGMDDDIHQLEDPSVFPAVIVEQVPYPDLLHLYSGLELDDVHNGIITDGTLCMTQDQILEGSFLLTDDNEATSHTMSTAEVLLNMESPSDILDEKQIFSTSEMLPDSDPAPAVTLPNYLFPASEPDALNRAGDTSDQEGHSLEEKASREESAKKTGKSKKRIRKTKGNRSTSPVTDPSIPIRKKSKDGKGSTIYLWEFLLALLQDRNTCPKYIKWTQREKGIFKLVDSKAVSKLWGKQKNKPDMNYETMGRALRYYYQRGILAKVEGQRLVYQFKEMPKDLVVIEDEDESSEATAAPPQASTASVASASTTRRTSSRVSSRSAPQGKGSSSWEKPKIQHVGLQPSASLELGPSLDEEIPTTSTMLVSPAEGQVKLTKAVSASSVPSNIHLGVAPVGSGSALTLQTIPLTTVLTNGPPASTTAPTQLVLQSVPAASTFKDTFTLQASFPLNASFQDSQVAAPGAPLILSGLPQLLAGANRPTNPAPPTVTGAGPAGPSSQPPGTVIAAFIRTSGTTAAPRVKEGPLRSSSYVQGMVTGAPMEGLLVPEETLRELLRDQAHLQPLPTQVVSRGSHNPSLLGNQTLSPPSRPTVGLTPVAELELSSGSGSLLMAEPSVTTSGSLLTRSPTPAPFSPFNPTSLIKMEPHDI
# Chain of ETV1 (P50549 whole entry): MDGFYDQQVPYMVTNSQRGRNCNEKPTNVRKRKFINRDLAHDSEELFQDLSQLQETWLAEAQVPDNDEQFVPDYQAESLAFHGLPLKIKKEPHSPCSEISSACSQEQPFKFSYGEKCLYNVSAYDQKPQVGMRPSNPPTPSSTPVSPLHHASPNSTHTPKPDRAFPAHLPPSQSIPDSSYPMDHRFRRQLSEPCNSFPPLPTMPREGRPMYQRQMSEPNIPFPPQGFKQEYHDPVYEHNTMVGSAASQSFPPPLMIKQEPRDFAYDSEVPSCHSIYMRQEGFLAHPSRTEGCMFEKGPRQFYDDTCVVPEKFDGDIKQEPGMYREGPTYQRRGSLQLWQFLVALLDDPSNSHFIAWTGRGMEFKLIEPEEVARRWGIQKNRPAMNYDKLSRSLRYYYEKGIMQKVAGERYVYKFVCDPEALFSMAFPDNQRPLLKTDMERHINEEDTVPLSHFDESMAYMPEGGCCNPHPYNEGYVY
# Chain of SPIB (Q01892 whole entry): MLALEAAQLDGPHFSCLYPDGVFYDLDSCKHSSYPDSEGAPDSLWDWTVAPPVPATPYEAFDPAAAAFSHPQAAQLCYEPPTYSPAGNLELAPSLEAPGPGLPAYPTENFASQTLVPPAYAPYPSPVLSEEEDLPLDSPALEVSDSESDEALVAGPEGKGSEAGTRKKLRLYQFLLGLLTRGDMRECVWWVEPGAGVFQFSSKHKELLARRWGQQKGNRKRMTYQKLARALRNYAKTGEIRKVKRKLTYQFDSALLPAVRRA
# Chain of HSF1 (Q00613 whole entry): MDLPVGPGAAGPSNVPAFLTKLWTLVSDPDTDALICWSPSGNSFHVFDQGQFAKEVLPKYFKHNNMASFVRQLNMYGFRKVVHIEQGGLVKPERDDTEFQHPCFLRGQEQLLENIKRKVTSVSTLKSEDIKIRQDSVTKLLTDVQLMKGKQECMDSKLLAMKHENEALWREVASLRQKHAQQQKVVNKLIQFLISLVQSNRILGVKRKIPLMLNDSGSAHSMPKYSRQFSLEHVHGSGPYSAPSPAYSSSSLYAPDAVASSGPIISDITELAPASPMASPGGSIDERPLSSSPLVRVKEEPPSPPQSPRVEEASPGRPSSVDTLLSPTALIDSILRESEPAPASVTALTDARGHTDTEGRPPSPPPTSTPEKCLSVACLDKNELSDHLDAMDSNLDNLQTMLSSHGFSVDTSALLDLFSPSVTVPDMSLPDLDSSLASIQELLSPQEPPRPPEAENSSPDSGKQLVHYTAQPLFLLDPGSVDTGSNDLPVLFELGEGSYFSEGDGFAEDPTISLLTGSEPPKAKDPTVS
sequence,measurement,setting,value
TTGCTC,binding signal,FLI1,"1.35 fold enrichment (6-mer frequency, TF over GST control)"
same,binding signal,ELK1,"1.4 fold enrichment (6-mer frequency, TF over GST control)"
same,binding signal,GABPA,"1.37 fold enrichment (6-mer frequency, TF over GST control)"
same,binding signal,ERG,"1.26 fold enrichment (6-mer frequency, TF over GST control)"
same,binding signal,ELF1,"1.28 fold enrichment (6-mer frequency, TF over GST control)"
same,binding signal,EHF,"1.3 fold enrichment (6-mer frequency, TF over GST control)"
same,binding signal,SPI1,"1.3 fold enrichment (6-mer frequency, TF over GST control)"
same,binding signal,SPIB,"1.25 fold enrichment (6-mer frequency, TF over GST control)"
same,binding signal,ELK3,"1.01 fold enrichment (6-mer frequency, TF over GST control)"
same,binding signal,FEV,"1.25 fold enrichment (6-mer frequency, TF over GST control)"
same,binding signal,ETV5,"1.41 fold enrichment (6-mer frequency, TF over GST control)"
same,binding signal,HSF1,"1.3 fold enrichment (6-mer frequency, TF over GST control)"
same,binding signal,SPIC,"1.34 fold enrichment (6-mer frequency, TF over GST control)"
same,binding signal,ELF4,"1.24 fold enrichment (6-mer frequency, TF over GST control)"
same,binding signal,ELK4,"1.16 fold enrichment (6-mer frequency, TF over GST control)"
same,binding signal,ETV2,"1.4 fold enrichment (6-mer frequency, TF over GST control)"
same,binding signal,ELF3,"1.29 fold enrichment (6-mer frequency, TF over GST control)"
same,binding signal,CRX,"1.17 fold enrichment (6-mer frequency, TF over GST control)"
same,binding signal,ETV1,"1.21 fold enrichment (6-mer frequency, TF over GST control)"
